# Laboratory results published in PubChem BioAssay (NCI).
# About 79,000 compounds went through this panel and 15% of them were active in at least one assay; those are over-represented in the sample as a whole. Calls of active or inactive are those of the source. No stated cut-off is given here; in the data, active means growth inhibition above about 70%; inactive means the rest.
# Assay: NCI Yeast Anticancer Drug Screen. Data for the rad50 strain (AID 155);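 further: 0% = growth of vehicle-only cultures of the same strain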
# Details: S. cerevisiae rad50 strain growth inhibition; at 50.0 µM; active compounds read high
# Summary of the method: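 Inhibition values express reduced yeast growth in compound-treated cultures relative to vehicle-treated controls.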
row,SMILES,growth inhibition
1,OC1C(OCc2ccccc2)OC(COCc2ccccc2)C(OC2OC(COCc3ccccc3)C(OCc3ccccc3)C(OCc3ccccc3)C2OCc2ccccc2)C1OCc1ccccc1 (stereo not given),-2.1% (inactive)
2,Nc1nc2c(-c3ccc([N+](=O)[O-])cc3)nnn2c2cccc(Cl)c12,-9.7% (inactive)
3,C[C@H](CCC(=O)NCCS(=O)(=O)O)[C@H]1CC[C@H]2[C@@H]3CC[C@@H]4C[C@H](O)CC[C@]4(C)[C@H]3CC[C@]12C,2.9% (inactive)
4,Cc1cc2nc(/N=C/c3nc(O)c(C)[nH]3)[nH]c2cc1C,33.2% (inactive)
5,OCC1OC2OC(c3ccccc3)(c3ccc(OCc4ccccc4)nc3OCc3ccccc3)OC2C1O (stereo not given),25.9% (inactive)
6,CCOC(=O)C(=CN1C/C(=C/C(C)=C/c2ccccc2)SC1=S)C(=O)OCC,-12.1% (inactive)
7,COC(=O)/C=C\C1(CC(C)C)N=C(c2ccccc2)OC1=O (stereo not given),14.9% (inactive)
8,S=c1[nH]c2ccccc2n2cccc12,14.9% (inactive)
9,C=CCN(CC=C)c1ccccc1,24.1% (inactive)
10,COC(=O)c1ccc([N+](=O)[O-])cc1C(=O)OC,4.85% (inactive)
11,CCCOC(=O)c1ccccc1C(=O)OC1CCCCC1,8% (inactive)
12,Cc1nn(-c2nc(-c3ccc(Br)cc3)cs2)c(C)c1C,12.9% (inactive)
13,O=C(O)CC1CCCNC1 (stereo not given),-11.3% (inactive)
14,CC(=O)CC(=O)NC(C)(C)CC(C)(C)C,-16.4% (inactive)
15,CC(CO)(NC(=O)c1ccccc1)C(=O)O (stereo not given),13.4% (inactive)
16,FC(F)(F)C(F)(F)C(F)(F)C(F)(F)C(F)(F)C(F)(F)C(F)(F)c1noc(C(F)(F)C(F)(F)C(F)(F)C(F)(F)C(F)(F)C(F)(F)C(F)(F)F)n1,-0.55% (inactive)
17,CC(=O)N1C(NN(C)C)CCN1c1ccccc1 (stereo not given),36% (inactive)
18,C=CCN(CC=C)C(=O)Nc1cccc2c(NC(=O)N(CC=C)CC=C)cccc12,-24% (inactive)
19,[CH2+][B-]1(C)n2cc(Br)c[n+]2[B-](C)(C)[n+]2cc(Br)cn21,16.2% (inactive)
20,CN(C)CCCN1c2ccccc2Sc2ccc3ccccc3c21,-0.35% (inactive)

row,SMILES,growth inhibition
1,Cn1c2c(c3ccccc31)CCCC2,1.55% (inactive)
2,CC(C)=C1CCC(CN2CCCC2)C1=O (stereo not given),20.1% (inactive)
3,COc1ccc2c(c1)c1c3c(ccc4ncn2c43)N(CCN(C)C)CCN=1,-27.1% (inactive)
4,O=C(NN1C(=O)CSC1c1ccc(F)cc1)c1ccncc1 (stereo not given),-4.2% (inactive)
5,CCOC(=O)NC(Nc1ccc(F)cc1F)(C(F)(F)F)C(F)(F)F,12.8% (inactive)
6,CCN(CC)CC1CCCCCCCCCCC1=O (stereo not given),-30.3% (inactive)
7,O=C(CC(O)(C(F)(F)F)C(F)(F)F)c1cccc(S(=O)(=O)N2CCOCC2)c1,7.05% (inactive)
8,CC(=O)Nc1cc2c(cc1Br)-c1ccccc1C2=O,-15% (inactive)
9,CCN1C(=NCCO)NS(=O)(=O)c2ccccc21,-17.2% (inactive)
10,O=C(CCCCCC(=O)CC(=O)CCc1ccccc1)CC(=O)CCc1ccccc1,53.3% (inactive)
11,NC(N)=N/N=C/C(=N\N=C(N)N)C(O)CO (stereo not given),28.9% (inactive)
12,S=C(Nc1ccccc1)Nc1nc(-c2ccccc2)c(N=Nc2ccc(Cl)cc2)s1,42.5% (inactive)
13,COc1cccc(C(Nc2nncs2)Nc2nncs2)c1,3.1% (inactive)
14,c1ccc(OCCSCCCCCCCCCCSCCOc2ccccc2)cc1,-5.85% (inactive)
15,Clc1ccc2nc(/C=C/c3ccccc3)cnc2c1,14.6% (inactive)
16,COc1ccc(C2C(C#N)=C(N)NC(=O)C2C(N)=O)cc1 (stereo not given),-12.6% (inactive)
17,O=C1/C(=C/c2ccccc2)CN(C(=O)CCN2CCOCC2)C/C1=C\c1ccccc1,34.2% (inactive)
18,CCN(CC)CCN1C(=O)c2c(c(-c3ccccc3)c3ccccc3c2-c2ccccc2)C1=O,21.6% (inactive)
19,CC(C)N(C(=O)C12C3C4C5(C(=O)O)C(C1C35I)C42C(=O)O)C(C)C (stereo not given),-5.25% (inactive)
20,CN(C1c2ccccc2Oc2ccccc21)S(=O)(=O)c1ccc([N+](=O)[O-])cc1,9.9% (inactive)
